In PubChem BioAssay (NCATS) one finds Potency and viability data, which are given here for 39 compounds.

The nature of test [1]: Quantitative High-Throughput drug screen in 47 multiple myeloma cell lines against the NCATS MIPE library collection: KMS34_JCRB cell viability assay (AID 1918985). Also: nearly all actives have a fitted effect of over 40% in size. The essentials:
(§1)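 500 cells/well; MIPE 4.0 drugs pin-transferred; 48 h, 37C, 5% CO2. CellTiter-Glo, 5 min RT, luminescence. Controls: DMSO 100%, media 0%.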

Test [2] can be described thus: Quantitative High-Throughput drug screen in 47 multiple myeloma cell lines against the NCATS MIPE library collection: OCIMY7_PLB cell viability assay (AID 1918987). Also: nearly all actives have a fitted effect of over 65% in size. The essentials:
as §1

The nature of test [3]: Quantitative High-Throughput drug screen in 47 multiple myeloma cell lines against the NCATS MIPE library collection: OCIMY5_PLB cell viability assay (AID 1918988). Also: nearly all actives have a fitted effect of over 65% in size. The essentials:
as §1

A short description of test [4]: Quantitative High-Throughput drug screen in 47 multiple myeloma cell lines against the NCATS MIPE library collection: OPM1_PLB cell viability assay (AID 1918989). Also: nearly all actives have a fitted effect of over 40% in size. The essentials:
as §1

Test [5] can be described thus: Quantitative High-Throughput drug screen in 47 multiple myeloma cell lines against the NCATS MIPE library collection: U266_ATCC cell viability assay (AID 1919864). Also: nearly all actives have a fitted effect of over 35% in size. The essentials: as §1
Test [6] is described as follows: Quantitative High-Throughput drug screen in 47 multiple myeloma cell lines against the NCATS MIPE library collection: XG6_PLB cell viability assay (AID 1919865). Also: nearly all actives have a fitted effect of over 40% in size. The essentials:
as §1

A short description of test [7]: Quantitative High-Throughput drug screen in 47 multiple myeloma cell lines against the NCATS MIPE library collection: XG1_PLB cell viability assay (AID 1919866). Also: nearly all actives have a fitted effect of over 35% in size. The essentials: as §1
Test [8] in a line: Quantitative High-Throughput drug screen in 47 multiple myeloma cell lines against the NCATS MIPE library collection: L363_DSMZ cell viability assay (AID 1918984). Also: nearly all actives have a fitted effect of over 40% in size. The essentials:
as §1

A short description of test [9]: Quantitative High-Throughput drug screen in 47 multiple myeloma cell lines against the NCATS MIPE library collection: SKMM1_PLB cell viability assay (AID 1919863). Also: nearly all actives have a fitted effect of over 35% in size. As to viability: series mostly up to about 46 µM. The conditions noted are these: SKMM1 myeloma viability, CellTiter-Glo ATP, 48 h; viability: stronger effect = lower value. The essentials: as §1
In general terms: Cellular ATP, detected with luciferase, serves as a proxy for viable cell number.

Test [10] can be described thus: Quantitative High-Throughput drug screen in 47 multiple myeloma cell lines against the NCATS MIPE library collection: VP6_DJ cell viability assay (AID 1919867). Also: nearly all actives have a fitted effect of over 40% in size. The essentials:
as §1

SMILES strings stand for the structures. Results filed as inconclusive are left out. A number with no mark means an inactive call. The source made the active and inactive calls. Calls follow the shape of the dose curve; as a rule, active = well fitted cell-killing curve with a large enough effect; inconclusive = small, poorly fitted or top-dose-only effect, or effect the other way; inactive = no such curve, though single readings can be large or run the other way.
Potency is read from the fitted curve at half-maximal effect.

As for `CCC1(C)CC(=O)NC1=O` (stereo not given), the Potency result in test [1], in test [2], in test [3], in [4], in test [5] and in [6] was “inactive” each time. Also, the Potency result in test [7] is “inactive”.
Take `COc1cc2nc(N3CCN(C(=O)c4ccco4)CC3)nc(N)c2cc1OC`: the Potency is 7.43 µM (active) in test [8]; 10.5 µM (active) in test [2]; 8.33 µM (active) in test [4]; 23.5 µM (active) in test [9]; 18.7 µM (active) in [5]; 7.43 µM (active) in [6]. Also, the Potency in test [7] is 8.33 µM (active); in test [10], 10.5 µM (active).
Turning to `CC(C(=O)O)c1cccc(C(=O)c2ccccc2)c1` (stereo not given), the Potency result in test [1], in test [2] and in test [5] was “inactive” in each case. The Potency is 20.9 µM (active) in test [3], 13.2 µM (active) in test [6], 14.8 µM (active) in [7] and 14.8 µM (active) in [10].
With `CCc1cccc2c3c([nH]c12)C(CC)(CC(=O)O)OCC3` (stereo not given), the Potency entry in test [1], in test [4], in [5], in [6] and in test [7] was “inactive” throughout.
By viability is commonly meant a read-out of living cells in per cent, often relative to untreated cells. Take `CN1CCN(C2=Nc3cc(Cl)ccc3Nc3ccccc32)CC1`: the Potency entry in test [2], in test [3] and in test [5] was “inactive” throughout. Also, the Potency in test [4] is 23.5 µM (active). Also, the viability in test [9] was 114%.
Take `O=C1Cc2cc(CCN3CCN(c4nsc5ccccc45)CC3)c(Cl)cc2N1`: the Potency was 20.9 µM (active) in [1]; 37.2 µM (active) in test [3]; 23.5 µM (active) in [6]; 23.5 µM (active) in [7]; 16.6 µM (active) in [10].
In the case of `Nc1nnc(-c2cccc(Cl)c2Cl)c(N)n1`, the Potency is 33.2 µM (active) in test [2], 23.5 µM (active) in [4], 9.35 µM (active) in test [6] and 16.6 µM (active) in test [7]. Also, in test [3], the Potency result is “inactive”.
Take `CN1CCC(=C2c3ccccc3C=Cc3ccccc32)CC1`: the Potency in test [2] was 5.9 µM (active); in test [3], 18.7 µM (active); in test [4], 18.7 µM (active); in test [5] it was 16.6 µM (active); in test [6], 8.33 µM (active); in test [7] it was 13.2 µM (active). Besides, the Potency in test [10] was 16.6 µM (active).
In the case of `Cn1c(=O)c2[nH]cnc2n(C)c1=O`, the Potency result in [1] and in test [4] was “inactive” throughout. Moreover, the viability in [9] was 104%. Moreover, the Potency was 20.9 µM (active) in [5] and 26.4 µM (active) in [6].
Take `O=C1N(c2ccccc2)c2ccccc2C1(Cc1ccncc1)Cc1ccncc1`: the Potency result in test [1], in test [4] and in test [5] was “inactive” each time. Further, the Potency is 37.2 µM (active) in [3], 18.7 µM (active) in test [7] and 20.9 µM (active) in test [10].
For `Clc1ccc2c(c1)C(N1CCNCC1)=Nc1ccccc1O2`, the Potency in [1] was 18.7 µM (active); in [3], 20.9 µM (active); in test [4], 20.9 µM (active). The Potency result in test [6] and in test [7] was “inactive” throughout.
`NC12CC3CC(CC(C3)C1)C2`: the Potency entry in [2] was “inactive”. Moreover, the Potency in test [3] was 0.0026 µM (active); in test [5], 26.4 µM (active); in test [6], 2.96 µM (active); in test [10] it was 3.32 µM (active). In [9], the viability is 134%.
As to `C[C@H]1c2cccc(O)c2C(O)=C2C(=O)[C@]3(O)C(O)=C(C(N)=O)C(=O)[C@@H](N(C)C)[C@@H]3[C@@H](O)[C@@H]21`, the Potency in test [2] is 11.8 µM (active); in test [3], 23.5 µM (active); in test [6], 18.7 µM (active); in [7], 18.7 µM (active).
With `O=C(C1CCCCC1)N1CC(=O)N2CCc3ccccc3C2C1` (stereo not given), the Potency result in [1], in [3], in test [4], in test [5] and in [10] was “inactive” in each case. In addition, the Potency in [6] was 20.9 µM (active); in test [7] it was 16.6 µM (active).
`CN(Cc1cnc2nc(N)nc(N)c2n1)c1ccc(C(=O)N[C@@H](CCC(=O)O)C(=O)O)cc1`: the Potency in test [1] is 0.0935 µM (active); in [5], 0.148 µM (active); in test [6], 0.0469 µM (active); in [7], 0.0372 µM (active); in test [10] it was 0.0662 µM (active).
As to `NCCS(=O)(=O)O`, the Potency result in test [1], in test [4], in [5], in test [6] and in test [7] was “inactive” in each case.
On to `CC(C)(C)C(=O)Oc1ccc(S(=O)(=O)Nc2ccccc2C(=O)NCC(=O)O)cc1`, for which the Potency result in [1] and in [4] was “inactive” each time. Moreover, the viability in test [9] is 142%.
As for `NC(=O)OCC(COC(N)=O)c1ccccc1`, the Potency entry in test [1], in test [6] and in test [7] was “inactive” in each case. Besides, in [5], the Potency is 10.5 µM (active).
`COc1ccccc1N1CCN(CC(O)COc2cccc3ccccc23)CC1` (stereo not given): the Potency result in [1], in test [5], in test [7] and in test [10] was “inactive” throughout. Besides, the Potency in test [4] is 14.8 µM (active).
Take `CN1CCN2c3ccccc3Cc3ccccc3C2C1` (stereo not given): the Potency in test [2] was 18.7 µM (active); in [3] it was 23.5 µM (active); in test [4], 16.6 µM (active); in [6], 10.5 µM (active); in test [7], 18.7 µM (active); in test [10], 3.72 µM (active).
Consider `O=c1[nH]cc(F)c(=O)[nH]1`, for which the Potency is 7.43 µM (active) in [2]; 3.32 µM (active) in [5]; 4.69 µM (active) in [6]; 7.43 µM (active) in [7]; 5.9 µM (active) in [10]. In test [3], the Potency entry is “inactive”.
Consider `CC(C)(Oc1ccc(C2CC2(Cl)Cl)cc1)C(=O)O` (stereo not given), for which the Potency entry in [2], in [4], in [5] and in test [7] was “inactive” in each case. Further, in test [9], the viability is 131%.
On to `CN1CCN(CCCN2c3ccccc3Sc3ccc(Cl)cc32)CC1`, for which the Potency in test [2] is 26.4 µM (active); in test [3] it was 26.4 µM (active); in test [4], 16.6 µM (active); in test [5] it was 18.7 µM (active); in [6] it was 14.8 µM (active); in test [7] it was 14.8 µM (active). The Potency in test [10] was 10.5 µM (active).
Consider `CN1C(C(=O)Nc2ccccn2)=C(O)c2ccccc2S1(=O)=O`, for which the Potency entry in [1], in test [3], in [5], in [6], in test [7] and in test [10] was “inactive” each time.
As for `C[C@@H]1CC(=O)NN=C1c1ccc(NN=C(C#N)C#N)cc1`, the Potency in test [1] was 20.9 µM (active); in [3], 18.7 µM (active); in test [4], 18.7 µM (active); in test [6] it was 23.5 µM (active); in test [7], 18.7 µM (active); in [10], 18.7 µM (active).
For `CN(C)CCCN1c2ccccc2CCc2ccc(Cl)cc21`, the Potency in test [2] was 0.187 µM (active); in [3] it was 0.418 µM (active); in [4], 14.8 µM (active); in test [5], 0.526 µM (active); in test [6], 0.372 µM (active); in [7], 0.372 µM (active). In addition, the Potency in test [10] was 0.935 µM (active).
Turning to `Nc1c2c(nc3ccccc13)CCCC2`, the Potency entry in test [2], in test [4], in test [6] and in test [7] was “inactive” throughout. Also, the Potency in test [3] was 23.5 µM (active).
With `CC1(C)O[C@H]2CC(=O)OC[C@]23[C@H]2CC[C@@]4(C)[C@H](c5ccoc5)OC(=O)[C@H]5O[C@]54[C@]2(C)C(=O)C[C@@H]13`, the Potency result in [1], in [6] and in [7] was “inactive” in each case.
As to `NS(=O)(=O)c1cc2c(cc1Cl)NCNS2(=O)=O`, the Potency entry in [1] is “inactive”. Also, the viability in [9] is 114%. In addition, the Potency in test [7] is 7.43 µM (active).
As for `Cc1ccccc1N1C(=O)c2cc(S(N)(=O)=O)c(Cl)cc2NC1C` (stereo not given), the Potency result in test [1], in [3], in test [4], in test [6] and in [7] was “inactive” in each case. For the same compound, the Potency in [5] is 3.72 µM (active).
As to `CCCNCC(O)COc1ccccc1C(=O)CCc1ccccc1` (stereo not given), the Potency entry in [1], in test [5] and in test [6] was “inactive” each time.
`NC(CO)C(=O)NNCc1ccc(O)c(O)c1O` (stereo not given): the Potency in test [1] is 26.4 µM (active). For the same compound, the Potency result in test [4], in test [6] and in test [7] was “inactive” each time.
In the case of `CN(C)c1nc(N(C)C)nc(N(C)C)n1`, the Potency entry in test [1], in test [4] and in test [7] was “inactive” in each case.
Take `CN(C)C(=O)C(CCN1CCC(O)(c2ccc(Cl)cc2)CC1)(c1ccccc1)c1ccccc1`: the Potency in test [2] is 20.9 µM (active); in test [3] it was 16.6 µM (active); in [4], 23.5 µM (active); in test [5] it was 18.7 µM (active); in test [6], 20.9 µM (active); in test [7] it was 18.7 µM (active). Besides, in test [10], the Potency is 20.9 µM (active).
`CC(COc1ccccc1)N(CCCl)Cc1ccccc1` (stereo not given): the Potency entry in [1] and in [5] was “inactive” each time. The Potency in test [3] was 26.4 µM (active). For the same compound, in test [9], the viability is 112%.
With `CC(=O)OCC(CCn1cnc2cnc(N)nc21)COC(C)=O`, the Potency result in [1], in test [3], in test [6], in test [7] and in [10] was “inactive” in each case. In addition, the Potency in test [4] is 0.0012 µM (active).
Regarding `NC(=O)NO`, the Potency in test [2] is 0.132 µM (active); in [3] it was 0.235 µM (active); in [4] it was 0.833 µM (active); in test [5] it was 2.64 µM (active); in [6], 2.35 µM (active); in [7], 9.35 µM (active). Moreover, the Potency in [10] is 1.05 µM (active).
For `Clc1ccc(C(c2ccccc2Cl)C(Cl)Cl)cc1` (stereo not given), the Potency in [9] is 20.9 µM (active).
Turning to `CN(C)C(=N)N=C(N)N`, the viability in test [9] was 138%.
